Shown are actives, neighbours in structure and some others; about 21% of the full set was active somewhere.
Cycloheximide cs: counter-screen for Shiga toxin inhibitors: cycloheximide protein synthesis inhibition | max response, % | cell reporter, cycloheximide protein synthesis inhibition counterscreen | hit rate 12% among 300,000 | AID 2314; in the data active = max response mostly above about 13%, no sharp cut-off; inactive = mostly below about 14%; also: read at 38.3 µM for the half of the compounds with a filed dose
Shiga inhibitor: Shiga toxin inhibition. Vero cells, Shiga toxin protein synthesis inhibition reporter. inhibition, % at 38.7 µM. hit rate 9.2% among 290,000; in the data active = inhibition mostly above about 28%, no sharp cut-off; inactive = mostly below about 43%
Pf growth 48h: P. falciparum growth inhibition at 48 hours (one generation) | P. falciparum luciferase growth in erythrocytes, 48 h | Potency, µM (titrated, usually from 28.7 µM), actives largely listed as inhibitors | hit rate 5.9% among 310,000; active = well fitted inhibition curve with a large enough effect; inconclusive = small, poorly fitted or top-dose-only effect, or another doubt; inactive = no such curve, though single readings can be large or run the other way
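First compound was added to culture medium, then infected red cells at 0.1% parasitemia and 2% hematocrit (final). After incubation at 37 C under 5% CO2, luciferase detection reagent was dispensed and light output recorded.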
Pf growth 96h: P. falciparum growth inhibition at 96 hour, primary screen for plastid delayed-death inhibitors; P. falciparum luciferase reporter growth, 96 h; Potency, µM (doses to about 28.7 µM), hits mostly inhibitors; hit rate 6.9% among 320,000; AID 504834; active = well fitted inhibition curve with a large enough effect; inconclusive = small, poorly fitted or top-dose-only effect, or another doubt; inactive = no such curve, though single readings can be large or run the other way
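Readout is luminescence from an integrated firefly luciferase in P. falciparum. Red cells, 2% hematocrit and 0.05% parasitemia final, were cultured with compound through two parasite generations (96 hours) at 37 C, 5% CO2.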
NS1 function inh: inhibitors of influenza NS1 protein function; Potency, µM (doses to about 46.1 µM); hit rate 0.4% among 270,000; AID 2326; also: actives are rising curves; nearly all actives have a fitted effect of over 50% in size
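A cell-based growth assay was used: compounds that relieve NS1-induced slow growth of budding yeast raise OD600. Assay medium was yeast nitrogen base with ammonium sulphate and -URA supplement, pH 6.0, with 2% galactose.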
SARS PLP yeast: blocks SARS-CoV papain-like protease in a yeast assay | S. cerevisiae expressing SARS-CoV PLpro, growth rescue | Potency, µM (highest dose often 32.9 µM), usual class: activators | hit rate 0.19% among 330,000 | AID 485353; also: nearly all actives have a fitted effect of over 55% in size
Each line names hits and unclear results; the compound was inactive in the other large screens. Unless noted, calls follow the shape of the full dose curve.

CC(=O)N1CCc2cc(Br)cc(S(=O)(=O)N3CCCCCC3)c21	Pf growth 48h 3.3µM
Cc1nn(Cc2ccccc2)c2sc(C(=O)N3CCN(Cc4ccc5c(c4)OCO5)CC3)cc12	Pf growth 48h 10.4µM, Pf growth 96h inconclusive (no result: SARS PLP yeast)
Clc1ccc(-c2cnc3ccccc3n2)cc1	Cycloheximide cs 67, Shiga inhibitor 67
O=C(Nc1ccc(-c2nc3ncccc3o2)cc1)c1ccc(Br)o1	Pf growth 48h inconclusive (no result: Pf growth 96h)
c1ccc(-c2noc(-c3ccco3)n2)nc1	Cycloheximide cs 29, Shiga inhibitor 36 (no result: Pf growth 96h)
O=C(/C=C/c1ccccc1F)c1ccoc1	Cycloheximide cs 26, Shiga inhibitor 123
CCN(CC)CCn1c(=N)n(CCO)c2ccccc21	Pf growth 96h inconclusive
Cc1ccc(NC(=O)Nc2ccc3c(c2)CCC3)cc1	Cycloheximide cs 48, Shiga inhibitor 54
Cc1cc(C)cc(N(CCC#N)C(=O)COC(=O)C2CCN(S(=O)(=O)c3ccc(C)c(C)c3)CC2)c1	none (no result: Cycloheximide cs, Shiga inhibitor, NS1 function inh)
CCn1ccc(-c2ccccc2)c(C#N)c1=O	none
Cc1ccc(-c2nnc(-c3cc(C)on3)o2)cc1	Cycloheximide cs 38.9, Shiga inhibitor 59.0
C=C(C)C1CC=C(C)/C(=N/NC(=O)COc2ccc(Cl)cc2)C1 (stereo unspecified)	SARS PLP yeast inconclusive
O=C(COC(=O)C1CCC(N2C(=O)C3C4CCC(C4)C3C2=O)CC1)c1ccc(F)cc1 (stereo unspecified)	Pf growth 96h inconclusive
Clc1ccccc1/C=C/C=N/Nc1nc(N2CCOCC2)nc(N2CCOCC2)n1	Pf growth 48h inconclusive, Pf growth 96h inconclusive (no result: NS1 function inh)
CCc1ccccc1NC(=O)C1COc2ccccc2O1 (stereo unspecified)	Pf growth 48h inconclusive, Pf growth 96h 2.9µM (no result: Shiga inhibitor)
O=C1NC2(CCCCC2)Cc2ccccc21	none
Cc1cc(C(=O)CSc2nc3ccccc3[nH]2)c(C)n1C	Cycloheximide cs 46, Shiga inhibitor 54
Cc1ccc(S(=O)(=O)NCc2ccccc2)cc1C(=O)N(C)CC(=O)Nc1c(Cl)cccc1Cl	none (no result: Cycloheximide cs, Shiga inhibitor, NS1 function inh)
Cc1ccc2nc(CNC(=O)C3CCC(=O)N(Cc4ccccc4F)C3)cn2c1 (stereo unspecified)	none
CC(=O)Nc1ccc(C(=O)Nc2cc(C(F)(F)F)ccc2-n2cnc3ccccc32)cc1	none
Cc1ccc(-c2[nH]nc(N)c2N=Nc2ccccc2C)cc1	Pf growth 48h inconclusive
COCCn1c(=O)c2c(nc3n2CC(C)CN3CCc2ccccc2)n(C)c1=O (stereo unspecified)	Pf growth 96h inconclusive
CNc1nc2c(c(=O)[nH]c(=O)n2C)n1CCCc1ccccc1	none
COc1cccc(NC(=S)Nc2cc(C)cc(C)n2)c1	Cycloheximide cs 49.2, Shiga inhibitor 56.1
CCCCOc1ccc(C(=O)NCC(=O)NC2CCCCC2)cc1	none (no result: Cycloheximide cs, Shiga inhibitor, NS1 function inh)
O=C(O)c1cccc(COc2ccccc2Cl)c1	Cycloheximide cs 13.6, Shiga inhibitor 18.8 (no result: Pf growth 96h)
O=[N+]([O-])c1cccc(-c2nc(-c3ccncc3)no2)c1	none
CC(C)COC(=O)C1C(=O)CC(C)(O)C(C(=O)OCC(C)C)C1c1cccnc1 (stereo unspecified)	Pf growth 48h 9.3µM (no result: Pf growth 96h)
CCCn1c(=O)n(C)c(=O)c2c(SCC(=O)NCc3ccco3)nc(C3CC3)nc21	Pf growth 96h 4.1µM (no result: Pf growth 48h)
O=C(CN(c1ccccc1)S(=O)(=O)c1ccc(F)cc1)NC1CCS(=O)(=O)C1 (stereo unspecified)	none (no result: NS1 function inh)
COc1ccc2nc(/N=C(\N)NC(=O)C(C)(C)C)nc(C)c2c1	Cycloheximide cs 30, Shiga inhibitor 42, Pf growth 48h inconclusive
CCOC(=O)C1(Cc2cccc(Cl)c2)CCCN(C(=O)c2cc(C(C)C)nn2C)C1 (stereo unspecified)	Cycloheximide cs 32, Pf growth 48h inconclusive

Screening results deposited in PubChem BioAssay by National Center for Advancing Translational Sciences (NCATS).
